In PubChem BioAssay (NCATS):
Inconclusive results are not listed. A number with no mark means an inactive call. The call rests on the fitted dose curve; in most records, active means well fitted curve in either direction with a large enough effect (not every such curve was filed as active); inconclusive means small, poorly fitted or top-dose-only effect, or another doubt; inactive means flat fitted curve, though single readings scatter.

Assay: Stat Signaling Pathway (AID 446);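 further: ME-180 cervical cancer cells given 40 pM IL-6 alongside compound; SIE-controlled beta-lactamase reporter measured as 460/530 nm FRET emission ratio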
Conditions: ME-180 SIE beta-lactamase reporter, IL-6 stimulated, 5 h; series mostly up to 7.69 µM; activity, negative = inhibition: at the top concentration
In short: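 Screening format detects activators and inhibitors alike: ME-180 SIE-bla cells stimulated at 40 pM IL-6 for 5 hrs with compound, then dual-emission beta-lactamase read at 405 nm excitation.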
On the % scale 0 is the no-effect control and ±100 the full control effect.

**Q.** With CN(C)Cc1ccccc1-c1ccc2ncnc(N(C)C)c2c1 as the molecule, how does the “activity, negative = inhibition” value read?
**A.** -6.89%

**Q.** For COc1ccc2[nH]cc(CCNc3ncncc3-c3ccccc3C(F)(F)F)c2c1, which “activity, negative = inhibition” value is on record?
**A.** -12%

**Q.** With COc1ccccc1CNc1nc(-c2cccc(NS(C)(=O)=O)c2)nc2ccccc12 as the molecule, how does the “activity, negative = inhibition” value read?
**A.** -17.4%

**Q.** Which “activity, negative = inhibition” value does the source give for COc1cccc(Cn2c(=O)cnc3cnc(N(C)C)nc32)c1 here?
**A.** 0.507%

**Q.** For CNc1ncncc1-c1ccccc1CN(C)C, which “activity, negative = inhibition” value is on record?
**A.** 0.224%

**Q.** Which “activity, negative = inhibition” value does the source give for CN(C)C(=O)c1ccc(-c2ccc3ncnc(Nc4ccc(F)cc4)c3c2)cc1 here?
**A.** 7.17%

**Q.** Which “activity, negative = inhibition” value does the source give for c1ccc2c(NCCN3CCOCC3)nc(-c3ccc4c(c3)OCO4)nc2c1 here?
**A.** 0.65%

**Q.** Which “activity, negative = inhibition” value does the source give for CN1CCN(c2nc(-c3ccoc3)nc3ccccc23)CC1 here?
**A.** 3.84%

**Q.** For CN(C)c1nc(-c2cccc(NS(C)(=O)=O)c2)nc2ccccc12, which “activity, negative = inhibition” value is on record?
**A.** 5.62%

**Q.** With O=c1cnc2cnc(N3CCOCC3)nc2n1Cc1cccs1 as the molecule, how does the “activity, negative = inhibition” value read?
**A.** -6.95%

**Q.** Which “activity, negative = inhibition” value does the source give for COc1ccccc1CNc1ncncc1-c1ccccc1C(F)(F)F here?
**A.** 12.8%

**Q.** Which “activity, negative = inhibition” value does the source give for COc1ncc2nc(-c3cccs3)c(=O)n(CCC#N)c2n1 here?
**A.** 13.6%

**Q.** With COc1ccccc1-c1nccc(N2CCN(C)CC2)n1 as the molecule, how does the “activity, negative = inhibition” value read?
**A.** 9.85%

**Q.** For Cc1nc2cnc(N3CCOCC3)nc2n(CCc2ccccc2)c1=O, which “activity, negative = inhibition” value is on record?
**A.** -12.3%

**Q.** Which “activity, negative = inhibition” value does the source give for COc1ccccc1CNc1ncnc2ccc(-c3ccc(C(=O)N(C)C)cc3)cc12 here?
**A.** -23.1%

**Q.** With c1ccc2c(NCCN3CCOCC3)nc(-c3ccoc3)nc2c1 as the molecule, how does the “activity, negative = inhibition” value read?
**A.** 3.46%
